The nature of assay [1]: inhibitors of TNFa-induced NFkB p65 translocation, primary screen, imaging, HUVEC, MLSMR starter and 10KST1 sets (AID 438).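 Further: compound added about 3h40 before a 20 min TNFalpha stimulation.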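 On inhibition: signal is the nuclear over cytoplasmic p65 intensity ratio per well.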 To be noted: HUVEC TNFa-induced p65 nuclear translocation; cell count: measured here: nuclei count (cytotoxicity indicator), at 2.08 µM; inhibition: at 2 µM, stronger effect = higher value, 0% TNFa-plus-vehicle, 100% no-TNFa wells.
A short description of assay [2]: reduction of polyQ htt aggregates in cells – imaging, exon1htt(103Q)mCFP cells, high-content imaging, primary screen (AID 483;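 active means visual image review flags a hit and inhibition of aggregation exceeds 20%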;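 further: compound exposure lasted 3 days before fixation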;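 on nuclei count: percent of the per-plate median nuclei count of sample wells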). To be noted: exon1htt(103Q)mCFP cell line, aggregate imaging, at 2 µM; inhibition of aggregation: stronger effect = higher value; nuclei count: measured here: cell count, toxicity.
A short description of assay [3]: endothelial E-selectin expression blockers – imaging, HUVEC, immunofluorescence, MLSMR starter and 10KST1 sets, primary screen (AID 487;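 active means visually confirmed hit in the image check and inhibition above 20%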;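 on inhibition: signal is fraction of cell area covered by stained E-selectin grains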;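 on nuclei count: 100% = median nuclei count of all wells on the same plate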). To be noted: HUVEC TNFalpha-induced E-selectin immunofluorescence imaging, at 2 µM; inhibition: stronger effect = higher value; nuclei count: measured here: cell number, toxicity.
Assay [4] concerns the target Voltage-gated potassium channel subunit beta-2 (Rattus norvegicus) (UniProt P62483). The experiment in a line: inhibitors of rat Kvbeta2 reductase activity – biochemical, NADPH fluorescence, primary screen (AID 622;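 active means fluorescence slope higher than the sample average by over 3 SD, cut at about -0.22 in these data, passing the limit was not always enough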;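 further: slope of raw intensity against log time taken from 70 to 1610 s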). The settings on record: recombinant KvBeta, 4-cyanobenzaldehyde reduction, at 10 µM, stronger effect = higher value.
Assay [5] has the same target. The experiment in a line: enhancers of rat Kvbeta2 NADPH turnover – biochemical, NADPH fluorescence, primary screen (AID 623;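 active means NADPH fluorescence slope more negative than the mean of all samples by about 3 SD, 99.7% confidence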;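 further: fluorescence intensity change per second fitted from 20 to 320 s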). The settings on record: Recombinant KvBeta, NADPH fluorescence decrease slope, 10 min; at 10 µM; stronger effect = lower value.
Assay [6] has as its target Alpha-2C adrenergic receptor (Homo sapiens) (UniProt P18825). The experiment in a line: compounds altering alpha2C-coupled GIRK flux – cell-based, HEK293 alpha2C/GIRK1/2, thallium flux, primary screen (AID 624;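 active means fluorescence slope after compound addition differing from the mean of all screened samples at 99.7% confidence, in either direction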;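 further: slope of fluorescence ratio to pre-addition baseline per second over 15 to 24 s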). To be noted: thallium flux BTC fluorescence, at 10 µM, actives lie on both sides.
Assay [7] is described as follows: blockers of RIG-like receptor reporter activation – cell-based, Sendai virus stimulus, luciferase, 10K MLSCN set, TLR/RLR signaling modifier project, primary screen (AID 602276;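 active means inhibition at or above 50% at 10 µM; inactive means inhibition below 50%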;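 further: firefly luciferase from ISG56 promoter only with Renilla not read in this screen; 0% = Sendai virus plus DMSO and 100% = medium plus DMSO without virus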). The settings on record: HEK293 RL24 IRF3 luciferase reporter, at 10 µM, stronger effect = higher value. A general note: A reporter such as luciferase makes a cellular process visible.
Assay [8] in a line: TLR3 IRF3 reporter activation blockers – cell-based, poly I:C stimulus, luciferase, 10K MLSCN set, primary screen (AID 602277;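 active means inhibition of the reporter signal at or above 50%; inactive means inhibition below 50%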). The settings on record: HEK293-TLR3 RL24 IRF3 luciferase reporter, at 10 µM, stronger effect = higher value.

The source made the active and inactive calls.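 How the source made its calls, unless noted: active means inhibition above 20% together with a positive visual image hit; inconclusive means visual image hit but inhibition not above 20%; inactive means no visual image hit.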

Chain of Voltage-gated potassium channel subunit beta-2 (Rattus norvegicus) (P62483 whole entry, looked up): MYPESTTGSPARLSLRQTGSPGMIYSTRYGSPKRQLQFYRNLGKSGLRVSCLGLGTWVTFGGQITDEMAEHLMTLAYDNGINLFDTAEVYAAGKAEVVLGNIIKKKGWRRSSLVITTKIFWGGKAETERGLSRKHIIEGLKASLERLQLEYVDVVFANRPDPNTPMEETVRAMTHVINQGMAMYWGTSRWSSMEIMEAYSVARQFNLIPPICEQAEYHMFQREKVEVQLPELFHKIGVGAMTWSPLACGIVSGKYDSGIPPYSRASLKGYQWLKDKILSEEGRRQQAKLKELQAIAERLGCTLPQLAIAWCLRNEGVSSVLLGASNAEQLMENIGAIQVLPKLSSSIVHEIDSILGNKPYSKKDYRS
Chain of Alpha-2C adrenergic receptor (Homo sapiens) (P18825 whole entry, looked up): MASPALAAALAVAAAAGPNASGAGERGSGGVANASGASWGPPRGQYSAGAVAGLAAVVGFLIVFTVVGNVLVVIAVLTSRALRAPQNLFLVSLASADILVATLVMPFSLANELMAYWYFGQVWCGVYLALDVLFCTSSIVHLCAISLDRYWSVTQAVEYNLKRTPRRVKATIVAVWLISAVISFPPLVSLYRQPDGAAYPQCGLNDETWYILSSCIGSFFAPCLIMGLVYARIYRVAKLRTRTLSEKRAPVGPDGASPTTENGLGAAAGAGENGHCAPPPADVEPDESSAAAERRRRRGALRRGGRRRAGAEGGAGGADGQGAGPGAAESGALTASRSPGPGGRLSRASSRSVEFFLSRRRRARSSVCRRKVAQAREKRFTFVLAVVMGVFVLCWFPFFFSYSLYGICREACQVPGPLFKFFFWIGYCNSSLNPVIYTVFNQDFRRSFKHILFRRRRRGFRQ

The term inhibition denotes the relative decrease from the control value, in per cent. With `O=C(C1COc2ccccc2O1)N1CCCC1` (stereo not drawn), the cell count in assay [1] is 283. The inhibition in assay [1] was -8.4% (inactive); in assay [3], -72.5% (inactive); in assay [7], -11.4% (inactive); in assay [8], 3.67% (inactive). Further, the inhibition of aggregation in assay [2] is 32.8% (active). For the same compound, the nuclei count in assay [2] was found to be 83.7%; in assay [3], 99.2%. The fluorescence slope in assay [4] is -0.332 (inactive). Further, in assay [5], the NADPH fluorescence slope was 1.7e-05 (inactive). The slope in assay [6] is 0.0093 (inactive).
On to `CC(CC(=O)NCc1ccccc1)C1CCCO1` (stereo not drawn), for which the cell count in assay [1] turned out to be 439. For the same compound, the inhibition is -2% (inactive) in assay [1], -112% (inactive) in assay [3], -2.84% (inactive) in assay [7] and -9.76% (inactive) in assay [8]. For the same compound, the inhibition of aggregation in assay [2] was 20.9% (inactive). The nuclei count in assay [2] amounted to 92.2%; in assay [3], 114%. For the same compound, the fluorescence slope in assay [4] was -0.463 (inactive). Besides, the NADPH fluorescence slope in assay [5] was -3.8e-06 (inactive). Moreover, the slope in assay [6] is 0.0065 (inactive).
As for `CCNc1ccc2c(Cl)cc(=O)oc2c1`, the cell count in assay [1] is 356. Also, the inhibition is -2.5% (inactive) in assay [1], -6.6% (inactive) in assay [3], 4.11% (inactive) in assay [7] and -1.88% (inactive) in assay [8]. The inhibition of aggregation in assay [2] is 25.1% (inactive). For the same compound, the nuclei count in assay [2] turned out to be 72.6%; in assay [3] it was 98.3%. The fluorescence slope in assay [4] is -0.255 (inactive). Further, the NADPH fluorescence slope in assay [5] is -3e-05 (inactive). The slope in assay [6] is 0.00496 (inactive).
As to `CC1=Nn2c(nnc2-c2cc(-c3ccccc3)n[nH]2)SC1`, the cell count in assay [1] worked out at 574. Further, the inhibition is -3.3% (inactive) in assay [1], 32.4% (inactive) in assay [3], 18.2% (inactive) in assay [7] and 32.9% (inactive) in assay [8]. In addition, the inhibition of aggregation in assay [2] is -6.6% (inactive). The nuclei count was 81.3% in assay [2] and 87.4% in assay [3]. In addition, the fluorescence slope in assay [4] is -0.617 (inactive). The NADPH fluorescence slope in assay [5] is -1.7e-05 (inactive). The slope in assay [6] is 0.00561 (inactive).
For the compound `COC(=O)c1nc(N)sc1-c1ccccc1`, the cell count in assay [1] amounted to 592. The inhibition in assay [1] was 7.2% (inactive); in assay [3], 4.8% (inactive); in assay [7] it was 11.7% (inactive); in assay [8], 37.7% (inactive). The inhibition of aggregation in assay [2] was 9.3% (inactive). Moreover, the nuclei count in assay [2] is 99.9%; in assay [3], 101%. Moreover, in assay [4], the fluorescence slope was -0.352 (inactive). Besides, the NADPH fluorescence slope in assay [5] was 2.3e-05 (inactive). In addition, the slope in assay [6] was 0.00535 (inactive).
As to `CCOC(=O)N1CCC(NC(=O)CCC(=O)N2CC(C)Oc3ccc(Cl)cc32)CC1` (stereo not drawn), the cell count in assay [1] was determined as 326. For the same compound, the inhibition in assay [1] was 12.5% (inactive); in assay [3] it was 13.6% (inactive); in assay [7], 7.09% (inactive); in assay [8], 6.64% (inactive). Moreover, in assay [2], the inhibition of aggregation is -2.6% (inactive). In addition, the nuclei count stood at 81.9% in assay [2] and 89% in assay [3]. Further, the fluorescence slope in assay [4] is -0.369 (inactive). Moreover, the NADPH fluorescence slope in assay [5] was -5e-05 (inactive). Moreover, in assay [6], the slope is 0.00486 (inactive).
Consider `CC(=O)NCc1ccc(C(=O)CSc2nnc(-c3ccncc3)n2Cc2ccccc2)o1`, for which, in assay [1], the cell count stood at 461. The inhibition is -1.1% (inactive) in assay [1], -25.7% (inactive) in assay [3], 12.6% (inactive) in assay [7] and 20.5% (inactive) in assay [8]. Further, the inhibition of aggregation in assay [2] is 16.2% (inactive). Besides, the nuclei count in assay [2] amounted to 96%; in assay [3] it was 127%. The fluorescence slope in assay [4] is -0.59 (inactive). In assay [5], the NADPH fluorescence slope was -5.8e-05 (inactive). Moreover, in assay [6], the slope was 0.00604 (inactive).
Turning to `O=C(Cn1c(C(=O)NCC2CCCO2)cc2sccc21)c1ccccc1` (stereo not drawn), the cell count in assay [1] is 280. Also, the inhibition in assay [1] is -13.4% (inactive); in assay [3] it was -77.7% (inactive); in assay [7], 5.12% (inactive); in assay [8], 4.66% (inactive). In assay [2], the inhibition of aggregation was 20.2% (inactive). The nuclei count came to 80% in assay [2] and 99.3% in assay [3]. The fluorescence slope in assay [4] is -0.611 (inactive). The NADPH fluorescence slope in assay [5] was 5.3e-06 (inactive). The slope in assay [6] was 0.00924 (inactive).
Consider `CCOc1ccc(S(=O)(=O)Nc2cccc(Cl)c2)cc1`, for which the cell count in assay [1] was 376. For the same compound, the inhibition in assay [1] is -2.9% (inactive); in assay [3] it was -10.2% (inactive); in assay [7], 38.8% (inactive); in assay [8], 34.1% (inactive). Further, in assay [2], the inhibition of aggregation was -0.3% (inactive). Besides, the results for the nuclei count in assay [2] and in assay [3] were 78.4% and 81.5%, respectively. In addition, the fluorescence slope in assay [4] was -0.627 (inactive). Besides, the NADPH fluorescence slope in assay [5] was -2.5e-05 (inactive). Also, in assay [6], the slope was 0.00349 (inactive).
With `Cc1cc(N2C(=O)C(O)=C(C(=O)c3ccc(C)o3)C2c2cccs2)no1` (stereo not drawn), the cell count in assay [1] is 257. For the same compound, the inhibition is -3.6% (inactive) in assay [1], 12% (inactive) in assay [3], -1.8% (inactive) in assay [7] and -26.2% (inactive) in assay [8]. Also, the inhibition of aggregation in assay [2] is 13.3% (inactive). Besides, the nuclei count in assay [2] came to 75.8%; in assay [3] it was 103%. Besides, in assay [4], the fluorescence slope was -0.42 (inactive). For the same compound, the NADPH fluorescence slope in assay [5] was -1.8e-05 (inactive). Moreover, the slope in assay [6] was 0.00606 (inactive).
On to `CC1(C)CC(=O)C=C(NCCN2CCN(C(=O)Nc3ccccc3)CC2)C1`, for which the cell count in assay [1] came out at 730. Also, the inhibition in assay [1] is -5.8% (inactive); in assay [3] it was -2.1% (inactive); in assay [7] it was -1.55% (inactive); in assay [8] it was -0.835% (inactive). The inhibition of aggregation in assay [2] is 0% (inactive). For the same compound, the nuclei count came out at 99.6% in assay [2] and 109% in assay [3]. For the same compound, the fluorescence slope in assay [4] was -0.412 (inactive). Also, the NADPH fluorescence slope in assay [5] was -4.4e-05 (inactive). Further, in assay [6], the slope was 0.0067 (inactive).
In the case of `COc1ccc(C(=O)CSc2nc(C)cc(=O)[nH]2)cc1`, in assay [1], the cell count was 291. Moreover, the inhibition in assay [1] is 6.5% (inactive); in assay [3], 43.1% (inactive); in assay [7], 14.8% (inactive); in assay [8], 9.5% (inactive). For the same compound, in assay [2], the inhibition of aggregation is 13.9% (inactive). The values for the nuclei count in assay [2] and in assay [3] were 92.1% and 98.7%, respectively. Also, in assay [4], the fluorescence slope is -0.506 (inactive). Further, the NADPH fluorescence slope in assay [5] was 2.1e-06 (inactive). In addition, the slope in assay [6] was 0.0048 (inactive).
`CN1CCN(c2ncnc3c2cnn3-c2ccc(Cl)cc2)CC1`: in assay [1], the cell count worked out at 688. Moreover, the inhibition was -8.5% (inactive) in assay [1], -27.8% (inactive) in assay [3], 15.5% (inactive) in assay [7] and 6.85% (inactive) in assay [8]. Further, the inhibition of aggregation in assay [2] was -0.6% (inactive). In addition, the figures for the nuclei count in assay [2] and in assay [3] were 116% and 122%, respectively. Moreover, the fluorescence slope in assay [4] is -0.591 (inactive). Further, the NADPH fluorescence slope in assay [5] was 1.6e-05 (inactive). Moreover, the slope in assay [6] was 0.00771 (inactive).

For the origin of these results see PubChem BioAssay.
